An excerpt weighted towards active compounds, which were near 3% of everything screened.
KDM5B inh: blocks human KDM5B histone demethylase activity; Potency, µM (highest dose often 57.7 µM), most hits filed as inhibitors; 220,000 compounds, 2.6% hits; Q9UGL1; KDM5B demethylase, FDH-coupled NADH fluorescence (FDH is formaldehyde dehydrogenase); also: potency is read from the fitted curve at half-maximal effect; 0% is about no effect; nearly all actives have a fitted effect of over 70% in size
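Here, H3K4me3 peptide (12.5 µM in substrate mix) is demethylated by KDM5BΔAP, 200 nM final, after 10 min compound exposure. Formaldehyde product is coupled through FDH (0.25 U/mL in mix) to NADH fluorescence; 30-min ΔRFU feeds dose-response curves.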
SNCA expr inh: reduces expression of the alpha-synuclein gene. 140,000 compounds, 0.17% hits. HEK-293 SNCA-luciferase knock-in, luminescence, 24 h. Potency, µM (titrated, usually from 57.2 µM), for the others: at the highest dose activity change, negative = inhibition, most hits filed as inhibitors. AID 1671194;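 also: potency is read from the fitted curve at half-maximal effect; plate controls were DMSO cells for no effect and cell-free wells for full effect; nearly all actives have a fitted effect of over 45% in size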
IP6K1 inh: blocks human inositol hexakisphosphate kinase 1. Q92551. activity change, % (series mostly up to about 58 µM). 140,000 compounds, 0.81% hits. IP6K1 kinase, ADP-Glo luminescence, 2 h; active compounds read low; in the data active = activity change below about -25%; also: % is scaled to controls: 0 for no effect and ±100 for the full control effect
Target sequence (Q92551 whole entry, looked up): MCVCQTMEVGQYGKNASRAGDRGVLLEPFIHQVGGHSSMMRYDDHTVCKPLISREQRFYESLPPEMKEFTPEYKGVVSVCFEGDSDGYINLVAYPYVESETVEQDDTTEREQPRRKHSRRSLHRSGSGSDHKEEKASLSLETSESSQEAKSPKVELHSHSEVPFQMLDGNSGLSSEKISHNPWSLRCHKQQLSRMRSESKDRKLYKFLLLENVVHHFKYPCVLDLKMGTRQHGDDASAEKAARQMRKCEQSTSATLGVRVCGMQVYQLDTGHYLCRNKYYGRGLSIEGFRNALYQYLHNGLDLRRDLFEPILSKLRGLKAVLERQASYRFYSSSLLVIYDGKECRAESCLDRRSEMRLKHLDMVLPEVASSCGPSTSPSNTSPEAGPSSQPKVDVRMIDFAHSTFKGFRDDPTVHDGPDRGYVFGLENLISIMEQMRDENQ
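ADP-Glo luminescence measures ADP made by human IP6K1 during a 2 h RT reaction with ATP/IP6 (mix at 1.3 mM/130 uM); top library doses 57.5 and 19.1 uM final.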
SNCA viab count: reduces viability of HEK-293 SNCA reporter cells; HEK-293-SNCA-luc viability, GF-AFC fluorescence, 24 h; Potency, µM (titrated, usually from 57.1 µM), without a hit: top-dose activity change, negative = cytotoxicity, usual class: cytotoxic; 150,000 compounds, 0.12% hits;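 also: potency is read from the fitted curve at half-maximal effect; 0% = DMSO-treated cells and -100% = medium-only wells without cells; nearly all actives have a fitted effect of over 30% in size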
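HEK-293-SNCA-luc cells (1500/well) plated 24 h, then exposed 24 h to a dilution series; GF-AFC added 30 min at 37C, fluorescence 405/540 nm; normalised to medium-only and DMSO wells, Hill fit.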
* marks the source's active call; other numbers are inactive results; i = inactive; ? = inconclusive; · = not tested or not shown; [ ] = another dose, or the depositor's remark. Unless noted, calls follow the shape of the dose curve; as a rule, active = well fitted curve in the direction sought with a large enough effect; inconclusive = small, poorly fitted or top-dose-only effect, or another doubt; inactive = no such curve, though single readings can be large; an effect the other way counts as inactive or inconclusive.

SMILES	KDM5B inh	SNCA expr inh	IP6K1 inh	SNCA viab count
CCc1noc(-c2cccn3c(CNC(=O)C(C)c4ccccc4)nnc23)n1 (stereo not drawn)	22.4µM*	-16.9%	6.4	3.8%
CC(C)(C)c1ccc(NC(=O)O[C@@H]2CO[C@H]3[C@@H]2OC[C@@H]3Nc2nccc(-c3cccc(F)c3)n2)cc1	?	-6.1%	-3.5	4.1%
CCCCOc1cccc(N)c1	i	·	·	·
COc1ccc(Nc2nc(N)c(C(=O)c3ccc(C)cc3C)s2)cc1Cl	i	·	·	·
Cc1ccc(-c2cc3c(=O)n(CCNC(=O)c4ccc(N(C)C)cc4)ccn3n2)cc1C	28.2µM*	52.3%	-10.2	1.0%
Cc1ccc(NC(=O)c2cc3n(n2)CC(c2ccc(Cl)cc2)OC3)cc1C (stereo not drawn)	?	?	24.4	-5.6%
O=C(NCCCc1ccccc1)c1ccc2nccn2c1	35.5µM*	62.5%[87.6 µM]	-4.7	1.9%[87.6 µM]
CCN(CC)CCNC(=O)CCc1cc2cc(OC)ccc2[nH]c1=O	28.2µM*	2.0%	9.4	9.4%
CN1CCC(CNC(=O)c2cc(-c3ccc(F)cc3)cc3ncn(C)c23)CC1=O (stereo not drawn)	31.6µM*	-2.5%[87.6 µM]	-1.1	8.3%[87.6 µM]
COc1cc2c(NC3CCN(C(C)C)CC3)nc(N3CCC(F)(F)CC3)nc2cc1OCCCN1CCCC1	·	·	-15.6	23.8µM*
CC(C)c1nc2c(c(-c3ccc(Cl)cc3)n1)CCN(Cc1cccc3ccccc13)CC2	56.2µM*	?	7.1	-0.5%
Cn1cnc2cc(-c3ccc(F)cc3)cc(C(=O)NCCc3ccccn3)c21	28.2µM*	-2.2%[87.6 µM]	-3.5	10.0%[87.6 µM]
O=C(c1cnn2ncccc12)N1CCOCC1	i	122.2%[87.6 µM]	-6.9	-20.5%[87.6 µM]
Cc1cccc(C)c1-c1nc(C(=O)NC(C)C)n2ccccc12	?	-4.3%[87.6 µM]	14.4	5.4%[87.6 µM]
COc1ccccc1-c1cc(C(=O)NCc2c(C)cc(C)[nH]c2=O)c2c(c1)N(C)CCO2	?	?	-1.3	?
O=C(Cc1ccccc1F)N1CCCN(c2cc(-c3ccc(Cl)cc3)[nH]n2)CC1	10µM*	-10.8%	-10.3	?
COc1ccc(N2CC(c3noc(-c4cc(OC)cc(OC)c4)n3)CC2=O)cc1 (stereo not drawn)	?	-2.3%	15.5	0.3%
Cc1ccc(C#N)c(N2CCC3(CC2)CC(c2ccccc2)C(=O)N3C)n1 (stereo not drawn)	28.2µM*	0.2%	2.3	-16.3%
O=C(NCCc1ccc(Cl)cc1)c1nc(-c2cccc(C(F)(F)F)c2)c2ccccn12	25.1µM*	-12.4%	-2.6	8.2%
O=C1COCCN1c1cc(-c2cccc(F)c2)cn2cncc12	35.5µM*	-9.8%[87.6 µM]	12.4	0.2%[87.6 µM]
Cn1ccnc1C(=O)c1cccc(NC(=O)C(=O)N[C@H](CO)Cc2ccccc2)c1	i	·	·	·
Cn1c(=O)[nH]c(=O)c2c1nc(SCC(=O)O)n2Cc1ccc(Cl)cc1	i	·	·	·
O=c1ncn(CC2CC2)c2ccc(-c3ccc(F)cc3F)nc12	31.6µM*	88.3%[87.6 µM]	-9.7	0.9%[87.6 µM]
COc1ccccc1Nc1ncc2c(n1)CN(C(=O)c1ccccc1)CCN2	i	?	-10.1	0.6%[87.6 µM]
Cc1nn2c(c1-c1ccccc1-c1ccccc1)N(Cc1ccc(C(=O)O)s1)CCC2	i	-14.6%[87.6 µM]	16.9	3.3%[87.6 µM]
SMILES	KDM5B inh	SNCA expr inh	IP6K1 inh	SNCA viab count
c1cc(-c2noc([C@@H]3CCCN3C3CCOCC3)n2)cc(N2CCCC2)n1	?	65.1%[87.6 µM]	0.4	0.1%[87.6 µM]
c1cn(-c2ccc(OCC3CCCO3)cc2)c(-c2cc3n(n2)CCNC3)n1 (stereo not drawn)	?	-24.9%	-2.9	-3.9%
CCN(CC)C(=O)[C@@H]1CCC[C@@H](NC(=O)c2ccc(C#N)cc2)CN(C)C(=O)C1	i	9.0%[87.6 µM]	7.1	2.6%[87.6 µM]
CN(C)CCOCC1(C)COc2ccc(C(=O)Nc3cccc(Cl)c3)cc2N1 (stereo not drawn)	35.5µM*	157.8%[87.6 µM]	1.4	-2.9%[87.6 µM]
O=C(NCCc1ccc(Cl)cc1)c1nc(-c2ccccc2)c2ccccn12	28.2µM*	-11.4%	9.2	6.6%
Cc1cc(C)n2ncc(C(=O)NCc3cc4n(n3)CCN(C(=O)N(C)C)C4)c2n1	31.6µM*	25.3%	-2.4	1.1%
CCN(C)C(=O)CCc1c(C)nn(-c2cccc(C)c2)c1Oc1ccc(F)cc1F	31.6µM*	-11.4%	-15.6	-8.9%
Cc1ccc(-c2ccnc(N3CCC(N(C)Cc4ccon4)CC3)n2)c(C)n1	?	7.7%	-15.5	2.9%
Cc1ccc(C(=O)N2CCC(OC3CCN(C)CC3)CC2)s1	i	1.0%	11.3	4.6%
CCn1ncc(NC(=O)Cn2ncc3cc(-c4cc(F)ccc4F)ccc32)n1	20µM*	-3.1%	9.2	-19.3%

Bioassay records as filed in PubChem BioAssay.
